Assay [1] in a line: qHTS assay to identify small molecule antagonists of the thyroid receptor (TR) signaling pathway - cell viability counter screen (AID 743064). Also: nearly all actives have a fitted effect of over 50% in size. Also: potency is read from the fitted curve at half-maximal effect. Summed up: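 In rat pituitary GH3.TRE-Luc reporter cells co-exposed to compound and 1 nM T3 for 23.5 h, cytotoxicity was assessed with CellTiter-Fluor in the same wells, read by fluorescence.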
(qHTS replaces the single test concentration by a dilution series.)

The nature of assay [2]: qHTS assay to identify small molecule antagonists of the thyroid receptor (TR) signaling pathway (AID 743065). Also: nearly all actives have a fitted effect of over 55% in size. Also: potency is read from the fitted curve at half-maximal effect. In outline:
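Antagonism measured as loss of luciferase signal in GH3 cells stably carrying a TRE-luciferase reporter, co-treated with compound and T3 (1 nM final) for 23.5 h at 37 C. Viability was read in the same well by CellTiter-Fluor.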

In assay [3] the test system is thyroid hormone receptor (rat, GH3 cells). Briefly: qHTS assay to identify small molecule agonists of the thyroid receptor (TR) signaling pathway (AID 743066; calls by dose curve).
Assay [4] has as its target Estrogen receptor (Homo sapiens) (UniProt P03372). The experiment in a line: qHTS assay to identify small molecule antagonists of the estrogen receptor alpha (ER-alpha) signaling pathway (AID 743069; active = well fitted curve in the direction sought with a large enough effect in the signal ratio in the repeat runs, not every such curve was filed as active; the % refers to the signal ratio). Summed up:
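ER-alpha-UAS-bla GripTite HEK293 line; 2% charcoal-stripped FBS overnight; plated, 4 hr 37C/5% CO2; cpd in DMSO + 17beta-estradiol, 18 hr 37C; LiveBLAzer B/G FRET substrate 2 hr RT; fluorescence intensity.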

Assay [5] is described as follows: qHTS assay to identify small molecule antagonists of the estrogen receptor alpha (ER-alpha) signaling pathway - cell viability counter screen (AID 743074; calls by dose curve;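 also: HEK293 cells carrying ER-alpha-UAS-bla reporter stimulated with 17beta-estradiol; nearly all actives have a fitted effect of over 45% in size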).
Assay [6] has as its target Estrogen receptor (Homo sapiens) (UniProt P03372). The experiment in a line: qHTS assay to identify small molecule agonists of the estrogen receptor alpha (ER-alpha) signaling pathway (AID 743075; calls by dose curve;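 also: HEK293 GripTite cells with ER-alpha and UAS-driven beta-lactamase reporter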).
For assay [7] the target is unchanged. The experiment in a line: qHTS assay to identify small molecule agonists of the estrogen receptor alpha (ER-alpha) signaling pathway using the BG1 cell line (AID 743079). Also: nearly all actives have a fitted effect of over 20% in size. Also: potency is read from the fitted curve at half-maximal effect.
Assay [8] is described as follows: qHTS assay to identify small molecule antagonists of the estrogen receptor alpha (ER-alpha) signaling pathway using the BG1 cell line (AID 743080; calls by dose curve;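 also: BG1 cells stimulated with 17beta-estradiol alongside compound; series mostly up to about 70 µM; nearly all actives have a fitted effect of over 25% in size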). Summed up:
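BG1Luc4E2, endogenous ER-alpha, 4xERE-luc; 5 d charcoal-stripped FBS, phenol red free; 24 h plating; cpd + 17beta-estradiol 21.5 h, 37 C/5% CO2; CellTiter-Fluor viability 30 min, then ONE-Glo luciferase 30 min RT.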

Assay [9] can be described thus: qHTS assay to identify small molecule antagonists of the estrogen receptor alpha (ER-alpha) signaling pathway using the BG1 cell line - cell viability counter screen (AID 743081).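 Also: compound given together with 17beta-estradiol as the ER stimulus; series mostly up to about 70 µM; nearly all actives have a fitted effect of over 45% in size.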
Another assay addresses Aromatase (Homo sapiens) (UniProt P11511). The experiment in a line: qHTS assay to identify aromatase inhibitors (AID 743083). Also: nearly all actives have a fitted effect of over 55% in size. Also: potency is read from the fitted curve at half-maximal effect.

Results filed as inconclusive are left out. The source made the active and inactive calls. Unless noted, calls follow the shape of the dose curve; as a rule, active = well fitted curve in the direction sought with a large enough effect in the repeat runs; inconclusive = weak or mixed curves; inactive = no such curve, though single readings can be large; an effect the other way counts as inactive or inconclusive.

Estrogen receptor (Homo sapiens), sequence (P03372 whole entry, looked up): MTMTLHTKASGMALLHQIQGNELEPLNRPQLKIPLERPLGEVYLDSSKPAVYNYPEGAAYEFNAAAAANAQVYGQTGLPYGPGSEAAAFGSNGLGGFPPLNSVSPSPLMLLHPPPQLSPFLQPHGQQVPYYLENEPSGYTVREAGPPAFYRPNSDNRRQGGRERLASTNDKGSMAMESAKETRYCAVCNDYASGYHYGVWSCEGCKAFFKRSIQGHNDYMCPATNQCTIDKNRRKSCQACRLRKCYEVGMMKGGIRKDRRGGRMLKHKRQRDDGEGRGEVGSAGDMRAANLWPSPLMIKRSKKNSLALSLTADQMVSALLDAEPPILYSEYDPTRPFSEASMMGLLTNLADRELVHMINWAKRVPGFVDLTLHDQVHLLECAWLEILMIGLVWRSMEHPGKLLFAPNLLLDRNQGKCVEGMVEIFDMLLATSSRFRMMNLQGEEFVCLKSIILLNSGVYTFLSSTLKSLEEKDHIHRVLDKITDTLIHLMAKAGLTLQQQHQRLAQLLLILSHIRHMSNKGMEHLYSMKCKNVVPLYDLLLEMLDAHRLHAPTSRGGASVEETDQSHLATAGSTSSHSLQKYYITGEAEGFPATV
Aromatase (Homo sapiens), sequence (P11511 whole entry, looked up): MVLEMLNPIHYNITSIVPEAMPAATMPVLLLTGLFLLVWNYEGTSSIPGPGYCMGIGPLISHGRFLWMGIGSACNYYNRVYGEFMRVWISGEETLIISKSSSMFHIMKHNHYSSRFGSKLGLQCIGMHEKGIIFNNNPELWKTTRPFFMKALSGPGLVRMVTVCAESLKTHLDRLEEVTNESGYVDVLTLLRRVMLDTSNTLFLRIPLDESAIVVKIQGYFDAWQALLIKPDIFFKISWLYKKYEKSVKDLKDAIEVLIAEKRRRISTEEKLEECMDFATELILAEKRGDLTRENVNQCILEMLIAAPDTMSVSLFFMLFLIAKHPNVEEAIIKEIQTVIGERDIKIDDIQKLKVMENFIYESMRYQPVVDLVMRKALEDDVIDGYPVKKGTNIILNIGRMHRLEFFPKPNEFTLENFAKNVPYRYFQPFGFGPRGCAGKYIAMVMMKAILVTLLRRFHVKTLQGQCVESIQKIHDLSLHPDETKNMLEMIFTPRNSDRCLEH

For `c1ccc(CCCc2ccncc2)cc1`, the Potency result in [1], in assay [2], in [3], in assay [4], in [5] and in assay [6] was “inactive” in each case. In addition, the Potency entry in assay [7], in assay [8] and in [9] was “inactive” in each case. Further, the Potency in the assay with Aromatase (Homo sapiens) was 30.6 µM (active).

As to `COC(C)(C)OC`, the Potency result in assay [1], in assay [2], in assay [3], in assay [4], in assay [5] and in assay [6] was “inactive” throughout. The Potency result (in [7]; in [8]; in assay [9]; in the assay with Aromatase (Homo sapiens)) was “inactive” throughout.

Consider `C=CC(=O)O`, for which the Potency result in assay [1], in assay [2], in assay [3], in assay [4], in assay [5] and in assay [6] was “inactive” in each case. In addition, the Potency result (in assay [7]; in [8]; in [9]; in the assay with Aromatase (Homo sapiens)) was “inactive” each time.

Turning to `CC(=O)C(=O)CC(C)C`, the Potency entry in assay [1], in assay [2], in assay [3], in [4], in assay [5] and in [6] was “inactive” throughout. Besides, the Potency result (in [8]; in assay [9]; in the assay with Aromatase (Homo sapiens)) was “inactive” each time. The Potency in [7] was 34.2 µM (active).

As for `CC(C)COC(=O)COc1cc(Cl)c(Cl)cc1Cl`, the Potency entry in assay [1], in assay [2], in assay [3], in assay [4], in [5] and in [6] was “inactive” throughout. For the same molecule, the Potency result (in assay [7]; in [8]; in [9]; in the assay with Aromatase (Homo sapiens)) was “inactive” in each case.

With `O=CNNC=O`, the Potency result in [1], in [2], in assay [3], in assay [4], in assay [5] and in [6] was “inactive” each time. The Potency entry (in [7]; in assay [8]; in [9]; with Aromatase (Homo sapiens)) was “inactive” in each case.

For `O=c1[nH][nH]c(=O)c2cc([N+](=O)[O-])ccc12`, the Potency entry in assay [1], in [2], in [3], in assay [4], in [5] and in [6] was “inactive” each time. Further, the Potency result (in assay [7]; in assay [8]; in assay [9]; in the assay with Aromatase (Homo sapiens)) was “inactive” throughout.

As to `CCCCCCCCCCCC(=O)OCC(O)CO` (stereo not given), the Potency result in assay [1], in assay [2], in [3], in [4], in assay [5] and in assay [6] was “inactive” in each case. The Potency result (in assay [7]; in assay [8]; in assay [9]; with Aromatase (Homo sapiens)) was “inactive” each time.

For `COc1ccc(-c2cc(C(F)F)nn2-c2ccc(S(N)(=O)=O)cc2)cc1F`, the Potency entry in assay [1], in assay [2], in assay [3], in assay [4], in assay [5] and in assay [6] was “inactive” throughout. The Potency entry (in assay [7]; in assay [8]; in assay [9]; with Aromatase (Homo sapiens)) was “inactive” in each case.

Turning to `CNc1c2c(nn1C)CCCC2`, the Potency entry in [1], in assay [2], in assay [3], in assay [4], in assay [5] and in assay [6] was “inactive” in each case. In addition, the Potency result (in [7]; in assay [8]; in assay [9]; with Aromatase (Homo sapiens)) was “inactive” each time.

`O=c1[nH]c2cc(C(F)(F)F)c(N3CCOCC3)cc2n(CP(=O)(O)O)c1=O`: the Potency result in assay [1], in assay [2], in [3], in assay [4], in assay [5] and in assay [6] was “inactive” in each case. The Potency entry (in assay [7]; in assay [8]; in assay [9]; with Aromatase (Homo sapiens)) was “inactive” throughout.

On to `O=C(c1ccccc1)C1CCC1`, for which the Potency result in assay [1], in [2], in [3], in assay [4], in assay [5] and in [6] was “inactive” each time. Besides, the Potency entry (in assay [7]; in assay [8]; in assay [9]; with Aromatase (Homo sapiens)) was “inactive” each time.

With `Nc1nc2ccc(OC(F)(F)F)cc2s1`, the Potency entry (in assay [1]; in [3]; in assay [4]; in assay [5]; in [9]; in the assay with Aromatase (Homo sapiens)) was “inactive” in each case. In addition, the results for the Potency in [2] and in assay [7] were 21.1 µM (active) and 5.96 µM (active), respectively.

As for `BrC(Br)C(Br)Br`, the Potency entry in assay [1], in assay [2], in assay [3], in [4], in assay [5] and in assay [6] was “inactive” throughout. For the same molecule, the Potency entry (in assay [7]; in assay [8]; in assay [9]; with Aromatase (Homo sapiens)) was “inactive” throughout.

Consider `CC(C)c1ccc(C(=O)N=C(N)N)cc1S(C)(=O)=O`, for which the Potency entry in [1], in assay [2], in assay [3], in assay [4], in assay [5] and in assay [6] was “inactive” throughout. Moreover, the Potency entry (in assay [8]; in assay [9]; in the assay with Aromatase (Homo sapiens)) was “inactive” each time.

Regarding `Cc1cccc2sc(N)nc12`, the Potency entry in [1], in assay [2], in [3], in assay [4], in [5] and in [6] was “inactive” in each case. For the same molecule, the Potency result (in [7]; in [8]; in assay [9]; in the assay with Aromatase (Homo sapiens)) was “inactive” each time.

Take `O=C(NC(Cc1cc(=O)[nH]c2ccccc12)C(=O)O)c1ccc(Cl)cc1` (stereo not given): the Potency entry in assay [1], in assay [2], in [3], in assay [4], in assay [5] and in assay [6] was “inactive” each time. Moreover, the Potency entry (in [7]; in assay [8]; in assay [9]; with Aromatase (Homo sapiens)) was “inactive” throughout.

Regarding `CC(C)CC(O)CC(C)C`, the Potency entry in assay [1], in assay [2], in assay [3], in [4], in assay [5] and in [6] was “inactive” in each case. Besides, the Potency result (in [7]; in [8]; in assay [9]; in the assay with Aromatase (Homo sapiens)) was “inactive” in each case.

`O=NN(CCCl)C(=O)NCCCl`: the Potency entry in [1], in assay [2], in assay [3], in [4], in [5] and in [6] was “inactive” each time. In addition, the Potency result (in assay [7]; in assay [8]; in assay [9]; with Aromatase (Homo sapiens)) was “inactive” each time.

Consider `CN1CCCN(C(c2ccccc2)c2ccc(Cl)cc2)CC1` (stereo not given), for which the Potency was 6.68 µM (active) in assay [1] and 10.6 µM (active) in assay [2]. Moreover, the Potency result (in assay [3]; in [4]; in assay [6]; in assay [7]; in [8]; with Aromatase (Homo sapiens)) was “inactive” throughout.

Consider `Nc1c(Cl)cc(Cl)cc1[N+](=O)[O-]`, for which the Potency result in assay [1], in [2], in assay [3], in [5], in assay [6] and in [7] was “inactive” throughout. Besides, the Potency result in assay [8] and in [9] was “inactive” throughout.

Regarding `CCCCCCCCCCCCCCN(C)C`, the Potency entry in assay [1], in assay [2], in assay [3], in assay [5], in assay [6] and in [7] was “inactive” in each case. Further, the Potency result (in [8]; in [9]; in the assay with Aromatase (Homo sapiens)) was “inactive” in each case.

In the case of `c1ccc2sc(SSc3nc4ccccc4s3)nc2c1`, the Potency result in assay [1], in assay [2], in [3], in assay [4], in assay [5] and in assay [6] was “inactive” each time. Besides, the Potency entry (in assay [7]; in assay [8]; in assay [9]; with Aromatase (Homo sapiens)) was “inactive” each time.

As to `CC(C)N=C=NC(C)C`, the Potency entry in [1], in [2], in [3], in assay [4], in assay [5] and in [8] was “inactive” throughout. Also, the Potency entry (in [9]; with Aromatase (Homo sapiens)) was “inactive” each time.

For the origin of these results see PubChem BioAssay (Tox21).
